The values that follow come from PubChem BioAssay (NCI).

A short description of assay [1]: NCI Yeast Anticancer Drug Screen. Data for the rad50 strain (AID 155).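 Further: 0% = growth of vehicle-only cultures of the same strain.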 Particulars: S. cerevisiae rad50 strain growth inhibition; at 50.0 µM; stronger effect = higher value. Summed up: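 Relative growth inhibition (compound vs vehicle) was measured in yeast with a defined repair-gene alteration.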
Assay [2] in a line: NCI Yeast Anticancer Drug Screen. Data for the mec2-1 strain (AID 157). Particulars: S. cerevisiae mec2-1 strain, at 50.0 µM, stronger effect = higher value. Summed up: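 Mutant yeast (mec2-1) grown with compound; growth inhibition relative to vehicle control reported.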
The nature of assay [3]: NCI Yeast Anticancer Drug Screen. Data for the sgs1 mgt1 strain (AID 161).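 Further: 0% = growth of cultures given vehicle only.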 Particulars: S. cerevisiae sgs1 mgt1 strain, at 50.0 µM, stronger effect = higher value. Summed up:
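Compounds are added to genetically altered yeast, and growth is compared with cultures given vehicle alone to give percent inhibition.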

Assay [4] can be described thus: NCI Yeast Anticancer Drug Screen. Data for the cln2 rad14 strain (AID 165).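 Further: 0% = growth equal to vehicle treated cultures.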 Particulars: S. cerevisiae cln2 rad14 strain, at 50.0 µM, stronger effect = higher value. Summed up:
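Readout is yeast growth inhibition versus vehicle-treated controls, using a strain with cln2 and rad14 alterations exposed to compound.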

Assay [5] is described as follows: NCI Yeast Anticancer Drug Screen. Data for the bub3 strain (AID 167). Particulars: S. cerevisiae bub3 mutant strain, at 50.0 µM, stronger effect = higher value. Summed up: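 Screening used yeast with an engineered genetic alteration affecting cell cycle control. Compound-exposed cultures were compared with vehicle cultures, and reduced growth was taken as inhibition.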
Assay [6] is described as follows: NCI Yeast Anticancer Drug Screen. Data for the mlh1 rad18 strain (AID 175). Particulars: S. cerevisiae mlh1 rad18 strain growth inhibition; at 50.0 µM; stronger effect = higher value. The gist of the method:
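Genetically defined yeast (DNA repair-deficient) exposed to compounds; growth inhibition determined relative to vehicle.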

SMILES strings stand for the structures. Several values for one entry are separate records, joined by “and”; a condition that tells them apart may be missing. Equal values may be shown once. This is part of a sample that, as a whole, favours compounds with a hit. Of some 79,000 tested, about 15% had one in any assay. Some structures have more than one record in an assay (separate samples or runs), and their calls can disagree. Activity calls are given as the source filed them. No stated cut-off is given here; in the data, active means growth inhibition above about 70%; inactive means the rest.

Consider `CC[C@@]1(O)C(=O)OCc2c1cc1n(c2=O)Cc2c-1nc1ccccc1c2C=Nc1ccccc1N[C@@H]1c2cc3c(cc2[C@@H](c2cc(OC)c(O)c(OC)c2)[C@H]2C(=O)OC[C@@H]21)OCO3`, for which the growth inhibition in assay [1] was 78.8% (active) and 86.8% (active); in assay [2], 71.7% (active) and 80.9% (active); in assay [3] it was 76.5% (active) and 84.7% (active); in assay [4] it was 63% (inactive) and 82% (active); in assay [5], 69.9% (inactive) and 85.9% (active); in assay [6] it was 39.6% (inactive) and 85.8% (active).
In the case of `CC(COC(=O)NCc1ccccc1)OC(N)=O` (stereo unspecified), the growth inhibition is -1.05% (inactive) in assay [1]; -14.8% (inactive) in assay [2]; 13.1% (inactive) in assay [3]; -10.3% (inactive) in assay [4]; 1.15% (inactive) in assay [5]; -11.4% (inactive) in assay [6].
For the compound `N/C(=N\N=C\c1ccccc1O)N[N+](=O)[O-]`, the growth inhibition in assay [1] was -17.5% (inactive); in assay [2], -22.9% (inactive); in assay [3], -14.8% (inactive); in assay [4] it was -108% (inactive); in assay [5], -19.2% (inactive); in assay [6], -5.85% (inactive).
As for `CN(C)P1(=S)NCC(C(C)(C)C)CO1` (stereo unspecified), the growth inhibition in assay [1] is 10.2% (inactive); in assay [2], -40.1% (inactive); in assay [3], -10.9% (inactive); in assay [4] it was 11.2% (inactive); in assay [5] it was 18.5% (inactive); in assay [6] it was -43.4% (inactive).
Turning to `CC(=O)c1ccc(N2CCNCC2)cc1`, the growth inhibition in assay [1] is -27.6% (inactive); in assay [2], -49.8% (inactive); in assay [3], -3.95% (inactive); in assay [4] it was 16.6% (inactive); in assay [5], -14.2% (inactive); in assay [6] it was -22.1% (inactive).
As to `CC(C)(C)[Si](C)(C)OC(=O)CCCc1ccc(N(CCCl)CCCl)cc1`, the growth inhibition in assay [1] was 12.1% (inactive); in assay [2], -9.9% (inactive); in assay [3], -10.2% (inactive); in assay [4], 9.4% (inactive); in assay [5] it was -21.7% (inactive); in assay [6], -47.1% (inactive).
As to `O=P(CCl)(Oc1ccc(Cl)cc1)Oc1ccc(Cl)cc1`, the growth inhibition in assay [1] is 20.6% (inactive); in assay [2], 16.1% (inactive); in assay [3] it was 6% (inactive); in assay [4], -19.4% (inactive); in assay [5], 7.5% (inactive); in assay [6] it was -10.2% (inactive).
For the compound `CC1(C)COP(=O)(c2ccccc2)N1` (stereo unspecified), the growth inhibition was -14.1% (inactive) in assay [1]; -21.4% (inactive) in assay [2]; -7.4% (inactive) in assay [3]; -24.4% (inactive) in assay [4]; -1.5% (inactive) in assay [5]; -3.1% (inactive) in assay [6].
Regarding `C/C=C(\C)C(=O)N[C@@H](c1ccccc1)[C@@H](O)C(=O)OC1C[C@@]2(O)[C@@H](OC(=O)c3ccccc3)[C@@H]3[C@]4(OC(C)=O)CO[C@@H]4C[C@H](O)[C@@]3(C)C(=O)[C@H](OC(C)=O)C(=C1C)C2(C)C` (stereo partly specified), the growth inhibition was 34.1% (inactive) in assay [1]; 13.6% (inactive) in assay [2]; 13.8% (inactive) in assay [3]; 16.9% (inactive) in assay [4]; 21.4% (inactive) in assay [5]; 29.9% (inactive) in assay [6].
Take `[Cl][Pt+2][Cl].c1ccc(CC2CC[N-]CC2)cc1.c1ccc(CC2CC[N-]CC2)cc1`: the growth inhibition in assay [1] was -11.6% (inactive); in assay [2], 1.1% (inactive); in assay [3], 1.3% (inactive); in assay [4], 2.35% (inactive); in assay [5] it was 9.3% (inactive); in assay [6] it was -3.6% (inactive).
On to `CN1C(=O)NC(C)(c2cccc(N(CCCl)CCCl)c2)C1=O` (stereo unspecified), for which the growth inhibition in assay [1] was 5.5% (inactive); in assay [2] it was 24.2% (inactive); in assay [3], 10.8% (inactive); in assay [4], 8.2% (inactive); in assay [5], -13.9% (inactive); in assay [6], 27.6% (inactive).
Consider `CC(CC(C)(C)C)C(=O)Cl` (stereo unspecified), for which the growth inhibition was 7.85% (inactive) in assay [1]; -2.7% (inactive) in assay [2]; 5.35% (inactive) in assay [3]; 10.9% (inactive) in assay [4]; 4.15% (inactive) in assay [5]; 23.4% (inactive) in assay [6].
Consider `O=C(Cl)OCCOCCOC(=O)Cl`, for which the growth inhibition in assay [1] was -4.35% (inactive); in assay [2], -6.1% (inactive); in assay [3], 6.95% (inactive); in assay [4], -28.1% (inactive); in assay [5], -3.15% (inactive); in assay [6], -4.4% (inactive).
For `CO[C@H]1Nc2c(ccc(C)c2O)C(=O)N2C=C(/C=C/C(N)=O)C[C@@H]12`, the growth inhibition was 89.2% (active) in assay [1]; 91.5% (active) in assay [2]; 90% (active) in assay [3]; 90.2% (active) in assay [4]; 90.3% (active) in assay [5]; 87.3% (active) in assay [6].
For the compound `COC1=CC2C3Cc4c(-c5cc(OC)c(O)c6c5CC5C7C=C(OC)C(=O)CC67CCN5C)cc(OC)c(O)c4C2(CCN3C)CC1=O` (stereo unspecified), the growth inhibition in assay [1] is -2.7% (inactive) and -3.05% (inactive); in assay [2], 1.25% (inactive) and 2.55% (inactive); in assay [3] it was -2.75% (inactive) and -13.1% (inactive); in assay [4], 0.25% (inactive) and -10.2% (inactive); in assay [5], -2.45% (inactive) and -0.65% (inactive); in assay [6], 3.7% (inactive) and 12.1% (inactive).
As for `COCC#CCN(C)C`, the growth inhibition in assay [1] was -7.75% (inactive); in assay [2], -8.3% (inactive); in assay [3] it was -13.8% (inactive); in assay [4], 2.85% (inactive); in assay [5], 9.95% (inactive); in assay [6] it was -9.4% (inactive).
